Among the data in PubChem BioAssay (NCI) are growth values, retold here.

The structures appear in SMILES notation. About 83,000 compounds went through this panel and 20% of them were active in at least one assay; those are over-represented in the sample as a whole.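 Compound tested at a single concentration for 48 hours in 96-well plates; a percent growth value below 10 was scored as active.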 Unmarked numbers belong to inactive results. The source made the active and inactive calls.

Test systems include NCI-H23 lung; NCI-H226 lung; NCI-H322M lung; HOP-62 NSCLC; NCI-H460 lung; HOP-92 NSCLC; NCI-H522 lung; A549/ATCC NSCLC; 786-0 renal; COLO 205 colon.
Holding throughout (experiment): NCI-60 one-dose screen, 48 h (100 = growth as untreated, 0 = no growth, -100 = all killed)
Common to all, as to details: 10 µM unless noted

On to `N#Cc1c2c(c(N)[nH]c1=O)C(=O)NC2(O)c1ccccc1` (stereo not given), for which the growth is 98.8% in the test on NCI-H23 lung; 99.2% in the test with NCI-H226 lung; 103% in the test on NCI-H322M lung; 104% in the test with HOP-62 NSCLC; 118% in the test with NCI-H460 lung; 114% with HOP-92 NSCLC. For the same molecule, the growth in the test with NCI-H522 lung was 85.1%; in the test with A549/ATCC NSCLC, 97.1%; in the test on 786-0 renal, 104%; in the test on COLO 205 colon, 107%.

As to `Cc1c(F)cccc1NC(=O)c1sc2nc3c(cc2c1N)CCCCC3`, the growth in the test on NCI-H23 lung was 79.6%; with NCI-H226 lung, 56.8%; in the test with NCI-H322M lung, 85.8%; in the test on HOP-62 NSCLC, 50.3%; with NCI-H460 lung, 56.7%; in the test on HOP-92 NSCLC, 70.5%. In addition, the growth in the test with NCI-H522 lung is 20%; with A549/ATCC NSCLC, 73.9%; with 786-0 renal it was 75.7%; with COLO 205 colon, 74.2%.

Regarding `CCCN1C(=O)CSC1=Nc1ccc2cc3ccc(N=C4SCC(=O)N4CCC)cc3nc2c1`, the growth with NCI-H23 lung is 35.8%; in the test with NCI-H226 lung it was 32.2%; with NCI-H322M lung, 86.4%; in the test on HOP-62 NSCLC it was 47.6%; in the test on NCI-H460 lung, 36.8%; in the test on HOP-92 NSCLC, 57.1%. Also, the growth is 31.4% in the test on NCI-H522 lung, 41.4% with A549/ATCC NSCLC, 8.44% (active) in the test on 786-0 renal and 36.8% in the test on COLO 205 colon.

Take `O=C(Nc1ccc(-n2ccc3c(NC(=O)c4ccccc4)ncnc32)cc1)Nc1ccc(Cl)c(C(F)(F)F)c1`: the growth in the test on NCI-H23 lung is -28.2% (active); in the test on NCI-H226 lung, 8.8% (active); in the test on NCI-H322M lung it was 36%; with HOP-62 NSCLC, 20.1%; in the test on NCI-H460 lung it was -62.2% (active); in the test on HOP-92 NSCLC it was -8.52% (active). The growth with NCI-H522 lung was -58.9% (active); in the test with A549/ATCC NSCLC it was -62.9% (active); in the test with 786-0 renal it was 37%; with COLO 205 colon it was 17.4%.

For the molecule `CCN(CC)CC(=O)Nc1c(C)cccc1C`, the growth in the test on NCI-H23 lung is 106%; with NCI-H226 lung, 92.9%; in the test on NCI-H322M lung, 90.2%; in the test on HOP-62 NSCLC, 106%; in the test with NCI-H460 lung, 112%; in the test with HOP-92 NSCLC, 104%. Further, the growth is 101% in the test with NCI-H522 lung, 104% with A549/ATCC NSCLC, 95.4% in the test with 786-0 renal and 115% with COLO 205 colon.

As to `O=C(O)c1cccc(S(=O)(=O)c2ccccc2)c1`, the growth is 96.8% in the test on NCI-H23 lung; 96.8% with NCI-H226 lung; 98.6% with NCI-H322M lung; 103% with HOP-62 NSCLC; 100% in the test with NCI-H460 lung; 82.8% in the test with HOP-92 NSCLC. Further, the growth is 93.5% in the test with NCI-H522 lung, 102% with A549/ATCC NSCLC, 108% in the test on 786-0 renal and 104% in the test with COLO 205 colon.

In the case of `Cc1ccc(-c2cn3cc([N+](=O)[O-])ccc3n2)cc1`, the growth is 83.5% in the test on NCI-H23 lung; 72.2% with NCI-H226 lung; 95.9% in the test on NCI-H322M lung; 91.4% in the test on HOP-62 NSCLC; 97.6% in the test on NCI-H460 lung; 110% in the test with HOP-92 NSCLC. For the same molecule, the growth in the test with NCI-H522 lung is 71.3%; in the test with A549/ATCC NSCLC, 85.5%; in the test on 786-0 renal it was 91.9%; in the test on COLO 205 colon it was 94.4%.

For the molecule `COc1ccc(Cn2cc3c(c2-c2cc(OC)c(OC)c(OC)c2)CCc2c(CO)noc2-3)cc1`, the growth in the test with NCI-H23 lung was 38.3%; with NCI-H226 lung, 47.7%; in the test on NCI-H322M lung, 39.7%; with HOP-62 NSCLC, 35.2%; in the test with NCI-H460 lung, 4.62% (active); with HOP-92 NSCLC, 57%. The growth is 9.75% (active) in the test on NCI-H522 lung, 32.5% with A549/ATCC NSCLC, 45% in the test on 786-0 renal and -23.6% (active) in the test on COLO 205 colon.

Turning to `CC(C)NCC(O)COc1ccc(CC(N)=O)cc1` (stereo not given), the growth in the test with NCI-H23 lung was 105%; with NCI-H226 lung, 102%; in the test with NCI-H322M lung it was 100%; with HOP-62 NSCLC it was 102%; with NCI-H460 lung, 109%; in the test on HOP-92 NSCLC, 85.6%. The growth with NCI-H522 lung is 94.9%; in the test with A549/ATCC NSCLC it was 106%; in the test with 786-0 renal, 97.2%; in the test with COLO 205 colon it was 114%.

With `COc1cc(C(=O)NNC(=O)c2ccccc2C(=O)O)cc(OC)c1OC`, the growth was 15.9% in the test with NCI-H23 lung; 74.6% in the test on NCI-H226 lung; 80.7% in the test with NCI-H322M lung; 51.6% with HOP-62 NSCLC; 11.9% in the test on NCI-H460 lung; 55.3% with HOP-92 NSCLC. Further, the growth with NCI-H522 lung was 32.2%; with A549/ATCC NSCLC, 52.7%; in the test with 786-0 renal, 38.8%; in the test with COLO 205 colon it was 37.5%.

As for `CC(CN(C)C)CN1c2ccccc2CCc2ccccc21` (stereo not given), the growth in the test on NCI-H23 lung is 83.3%; with NCI-H226 lung it was 100%; in the test on NCI-H322M lung, 77.1%; in the test with HOP-62 NSCLC it was 96.4%; in the test on NCI-H460 lung, 103%; with HOP-92 NSCLC it was 38.9%. Moreover, the growth with NCI-H522 lung was 80.2%; in the test on A549/ATCC NSCLC it was 94.4%; in the test on 786-0 renal, 64.3%; in the test on COLO 205 colon, 46.1%.

Turning to `COc1cc(-c2nc3ccccc3s2)ccc1OCc1nc2n(n1)S(=O)(=O)c1ccccc1N2C`, the growth with NCI-H23 lung was 92.7%; in the test with NCI-H226 lung, 101%; with NCI-H322M lung, 68.9%; in the test on HOP-62 NSCLC it was 46.1%; in the test with NCI-H460 lung, 101%; with HOP-92 NSCLC, 1.17% (active). For the same molecule, the growth was 60.7% in the test with NCI-H522 lung, 91.1% in the test with A549/ATCC NSCLC, 62.1% in the test on 786-0 renal and 102% in the test with COLO 205 colon.

For `c1ccc(-c2nc3sc(C(c4ccccc4)c4ccccc4)nn3c2-c2ccccc2)cc1`, the growth is 92.2% with NCI-H23 lung; 99.6% with NCI-H226 lung; 93.6% with NCI-H322M lung; 89.9% in the test with HOP-62 NSCLC; 95.6% with NCI-H460 lung; 77.9% in the test on HOP-92 NSCLC. Moreover, the growth in the test on NCI-H522 lung was 95.3%; in the test on A549/ATCC NSCLC it was 85.3%; with 786-0 renal, 94.9%; with COLO 205 colon, 86.8%.

Take `O=S(=O)(O)c1ccc(F)cc1`: the growth in the test with NCI-H23 lung was 96.1%; with NCI-H226 lung, 103%; with NCI-H322M lung it was 97.3%; in the test with HOP-62 NSCLC it was 92.6%; with NCI-H460 lung, 111%; in the test with HOP-92 NSCLC, 116%. The growth in the test with NCI-H522 lung is 82.8%; in the test on A549/ATCC NSCLC it was 101%; in the test with 786-0 renal, 103%; with COLO 205 colon, 114%.
